The list is not random: actives were taken first. Their share in the collection is about 21%.
D3 ag – qHTS of D3 Dopamine Receptor Agonist: qHTS. D3R DiscoveRx beta-arrestin cells, luminescence, 90 min. max activation, %. 410,000 compounds, 0.58% hits; in the data active means max activation above about 30%; further: 0% is about no effect
Target sequence (P35462 whole entry, looked up): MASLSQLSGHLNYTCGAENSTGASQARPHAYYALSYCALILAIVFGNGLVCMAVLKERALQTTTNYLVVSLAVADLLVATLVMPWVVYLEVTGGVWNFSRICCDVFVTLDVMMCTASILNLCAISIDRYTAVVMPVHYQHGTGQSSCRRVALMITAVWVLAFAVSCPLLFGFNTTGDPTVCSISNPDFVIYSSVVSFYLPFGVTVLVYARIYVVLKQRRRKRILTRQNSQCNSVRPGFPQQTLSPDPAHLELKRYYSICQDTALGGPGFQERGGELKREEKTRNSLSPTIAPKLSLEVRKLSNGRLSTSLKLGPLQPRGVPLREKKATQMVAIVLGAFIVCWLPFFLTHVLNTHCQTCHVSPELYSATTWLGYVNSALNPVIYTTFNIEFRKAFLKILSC
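Agonist mode: compounds and dopamine controls were applied to plated cells for 90 min at 37 degrees C after an overnight attachment at 1500 cells/well. Luminescent read-out followed 30 - 60 minutes at room temperature with DiscoveRx detection reagent.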
IL1B secr inh – qHTS for Inhibitors of Inflammasome Signaling: IL-1-beta AlphaLISA Primary Screen. activity change, % at 57.5 µM. THP-1 LPS/ATP IL-1B secretion, AlphaLISA, 16 h; hits give low values. AID 743279, 2014. 360,000 compounds, 4.7% hits; in the data active means activity change below about -50%; inconclusive means mostly about -30% to -49%; further: on the % scale 0 is the no-effect control and ±100 the full control effect
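THP-1 cells pretreated 1 hr with compounds (up to 57.5 uM final), then stimulated with LPS (250 ng/mL final) plus ATP (1.25 mM final); secreted IL-1B measured by AlphaLISA after 16 hr, decreased signal indicating inhibition.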
ClpP mod – qHTS Assay for Activators of ClpP; ATP-dependent Clp protease proteolytic subunit (Bacillus subtilis (strain 168)), P80244; purified B. subtilis ClpP, FRET peptide cleavage, 20 min; Potency, µM (top dose mostly 57.5 µM), for the others: at the top dose activity change, negative = active; 340,000 compounds, 1.9% hits; AID 651965, 2013; active means well fitted falling curve with a large enough effect; inconclusive means small, poorly fitted or top-dose-only effect; inactive means no such curve, though single readings can be large or run the other way; further: potency means the concentration at half of the fitted maximal effect; the source files actives as falling curves though it sought activators and does not explain the sign; nearly all actives have a fitted effect of over 65% in size
Target sequence (P80244 whole entry, looked up): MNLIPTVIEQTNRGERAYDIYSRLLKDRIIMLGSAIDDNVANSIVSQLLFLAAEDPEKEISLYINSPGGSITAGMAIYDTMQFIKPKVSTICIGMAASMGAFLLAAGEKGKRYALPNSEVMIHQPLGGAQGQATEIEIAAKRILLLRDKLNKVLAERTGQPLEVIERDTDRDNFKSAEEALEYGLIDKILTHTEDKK
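Purified B. subtilis ClpP, 10 microg/mL final in Tris/HCl pH8 with KCl, BSA, glycerol and Tween-20, cleaved an Abz/nitrotyrosine-quenched decapeptide. Fluorescence (ex 320, em 430) was read at 0 and 20 min at room temperature. Delta was normalized to 5.8 microM ADEP and DMSO/no-enzyme controls.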
TDP1 cell noCPT – qHTS for Inhibitors of human tyrosyl-DNA phosphodiesterase 1 (TDP1): qHTS in cells in absence of CPT; DT40 Tdp1-/- hTDP1 cells, no CPT, ATP luminescence, 48 h; Potency, µM (top dose mostly 46.2 µM), without a hit: at the highest dose activity change, negative = growth inhibition, most hits filed as inhibitors; 420,000 compounds, 15% hits; further: potency means the concentration at half of the fitted maximal effect; on the % scale 0 is the no-effect control and ±100 the full control effect; nearly all actives have a fitted effect of over 55% in size
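Readout: luminescence from CellTiter-Glo after 30 min in the dark at RT. Cells: DT40 Tdp1-/- with stable hTDP1, 400/well. Exposure: compounds alone, ≥48 hr, 37 °C.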
D3 antag – qHTS of D3 Dopamine Receptor Antagonist: qHTS. D(3) dopamine receptor (Homo sapiens), P35462. AID 652054, 2013. 360,000 compounds, 2.5% hits. max response, negative = inhibition, %. D3R cells, DiscoveRx beta-arrestin luminescence, antagonist mode; hits give low values; in the data active means max response below about -50%; inconclusive means no clear call, values can overlap the other calls; further: on the % scale 0 is the no-effect control and ±100 the full control effect
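Cells plated overnight at 1500 cells/well, then exposed to library compounds with dopamine controls for 90 minutes at 37 degrees C. DiscoveRx reagent added for 30–60 minutes at room temperature; luminescence read, quantitative HTS format.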
DT40 TDP1 CPT – qHTS for Inhibitors of human tyrosyl-DNA phosphodiesterase 1 (TDP1): qHTS in cells in presence of CPT. chicken DT40 Tdp1-/-;hTDP1 cells + 20 nM CPT, ATP luminescence, 48 h. Potency, µM (titrated, usually from 46.2 µM), without a hit: top-dose activity change, negative = growth inhibition, actives largely listed as inhibitors. 420,000 compounds, 12% hits; further: potency means the concentration at half of the fitted maximal effect; on the % scale 0 is the no-effect control and ±100 the full control effect; nearly all actives have a fitted effect of over 55% in size
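Cell growth measured by CellTiter-Glo luminescence after a minimum 48 h, 37 C compound exposure with 20 nM CPT in Tdp1-knockout DT40 cells stably expressing hTDP1, seeded 400/well; qHTS titration format.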
An asterisk follows results filed as active; ? = inconclusive; / = no result shown; [ ] = remark or other dose. Unless noted, the call rests on the fitted dose curve; in most records, active means well fitted inhibition curve with a large enough effect; inconclusive means small, poorly fitted or top-dose-only effect; inactive means flat fitted curve, though single readings scatter.

SMILES	D3 ag	IL1B secr inh	ClpP mod	TDP1 cell noCPT	D3 antag	DT40 TDP1 CPT
O=[N+]([O-])c1ccc(OCn2cncn2)cc1	-16	-7	2%	-19%	0	-11%
Brc1cccc(OCCOCCn2ccnc2)c1	-3	-16	-1%	-9%	-22	-20%
CCn1c2ccccc2c2cc(NC(=O)CN3CCCC3)ccc21	-12	-69*	/	-22%	-18	-14%
CCCCCCCCN1C(=O)[C@H](CC(=O)N2CCCC2)C[C@@]2(C(=O)OCC)CCCC=C12	-5	?	-3%	8.2µM*	-3	8.2µM*
O=C(Nc1ccccc1)N1CC2(CCN(C(=O)c3cccc(F)c3)CC2)C1	/	/	/	4%	/	11%
Cc1ccc(C)c(N2CCN(C(=O)c3cc4c(=O)n(Cc5cccs5)ccc4nc3C)CC2)c1	-5	/	?	21µM*	/	23µM*
Cc1cc(=O)n2[nH]c(C)c(-c3ccccc3)c2n1	-8	16	-29%	?	-21	-23%
COc1cc(/C=N/NC(=O)c2cccnc2)ccc1OCC(=O)Nc1ccc(C)cc1	23	14	/	-23%	-17	19%
COc1ccc(N(CC(=O)N2CCN(c3ccc(Cl)cc3)CC2)S(=O)(=O)c2c(C)n[nH]c2C)cc1	-22	-62*	/	?	-1	?
O=C1N[C@@H](Cc2c[nH]c3ccccc23)COC(=O)[C@@H](Cc2ccc(F)cc2)C/C=C\C[C@H]1CC(=O)N(CCO)Cc1ccccc1	9	?	-4%	21µM*	27	?
CCC(C)C(NC(N)=O)C(=O)Nc1ccc(OCc2ccccc2)cc1 (stereo not drawn)	-7	-5	0%	4%	4	-17%
CC(=O)c1cc(-c2ccc(F)cc2)n(CCC(=O)Nc2nc3c(C)cccc3s2)c1C	4	/	-2%	13µM*	/	?
COc1ccc(C(=O)c2c(-c3ccc(OC)cc3)oc3ccccc23)cc1	-21	-10	?	?	-63*	?
C=CC[C@@]12C=C(OC)C(=O)C(OC)=C1O[C@H](c1ccc3c(c1)OCO3)[C@H]2C	0	-13	-2%	-17%	13	-23%
COc1ccccc1OCC(=O)Nc1cc(-c2ccc(C)cc2)no1	-6	/	1%	-22%	/	1%
COc1cc(/C=C2/SC(=S)N(Cc3ccccc3)C2=O)ccc1OCC(=O)O	-3	6	/	3%	?	1%
COc1ccccc1Nc1ccc(C(=O)O)cc1[N+](=O)[O-]	-17	38	/	-11%	-59*	-12%
CC(C(=O)O)c1ccc2c(c1)Cc1cccnc1O2 (stereo not drawn)	3	/	/	?	/	-9%
CC(C)CC(COCc1cccc(Cl)c1)N1CCN(C(=O)c2ccc(C(F)(F)F)cc2)CCC1=O (stereo not drawn)	7	?	0%	16µM*	25	?
Cc1ccc(C(=O)NCC(c2ccco2)S(=O)(=O)c2ccccc2)cc1C (stereo not drawn)	14	/	-1%	?	/	?
Cc1cc(N2CCN(C)CC2)nc2ccc(NC(=O)c3ccc(C(C)(C)C)cc3)cc12	-6	/	-6%	4.6µM*	/	7.3µM*
CC(=O)Nc1ccc(NC(=O)CC(C)n2ccnc2)cc1 (stereo not drawn)	-5	14	/	-13%	10	0%
O=C(Nc1cccc(-c2cnc3ccccc3n2)c1)c1ccco1	-10	12	-5%	16µM*	-6	?
O=C(OC1CCc2ccccc2C1=O)c1ccccc1O (stereo not drawn)	3	10	8%	16µM*	6	23µM*
O=C(NCCOc1ccc(F)cc1)c1ccccc1SCc1ccccc1	7	-108*	/	?	44	-26%
SMILES	D3 ag	IL1B secr inh	ClpP mod	TDP1 cell noCPT	D3 antag	DT40 TDP1 CPT
COc1ccc(C(CNC(=O)Cc2cc(OC)c(OC)c(OC)c2)N2CCCC2)cc1 (stereo not drawn)	6	-5	-1%	1%	-11	4%
Cc1ccc(-c2noc(CCC(=O)NCC3CCN(Cc4cccc(C)c4)CC3)n2)cc1	-4	-67*	-1%	?	5	18µM*
Cc1cccc(C)c1NC(=S)N/N=C/c1ccc(OCCC(C)C)cc1	-1	?	3%	7.3µM*	0	9.2µM*
Cc1cc(C)c(/C=C/c2onc(C)c2S(=O)(=O)N2CCC(C(=O)NCc3ccccc3Cl)CC2)c(C)c1	2	/	-6%	?	/	-27%
COc1ccc(-c2cc(-c3ccccc3)nc3c2COc2ccc(F)cc2-3)cc1	-11	/	?	?	/	?
O=C(NCC(=O)N1CCN(S(=O)(=O)c2ccc3c(c2)OCCO3)CC1)c1ccccc1Cl	8	0	-1%	-20%	5	-12%
O=C(/C=C/Nc1ccccc1Oc1ccccc1)c1ccco1	7	?	/	?	4	2%
Cc1cc(-c2ccccc2)nc(N/N=C/c2ccc(O)cc2)n1	9	-100*	/	?	2	12µM*
Cc1cc(OCCCn2ccnc2)cc(C)c1Cl	5	1	0%	?	24	-29%
O=C(CCCc1nc(-c2ccc(Cl)cc2)no1)NC1CCCC1	7	-6	-1%	8.2µM*	13	8.2µM*
O=C(O)c1ccccc1C(=O)N1CC=C(c2ccccc2)CC1	-11	21	-23%	26µM*	-14	?
Cc1cc(NC(=O)COc2ccccc2C)ccc1NC(=O)c1cccs1	-3	-62*	/	12µM*	10	-61%
CCCC(=O)N(CCN1CCOCC1)c1nc2c(C)cccc2s1	0	-51*	0%	10%	10	-27%
CC1(C)C(=O)OC(c2cc(Br)ccc2O)C(C)(C)C1=O (stereo not drawn)	2	-15	-4%	21µM*	-19	?
CN(NC1OC(=O)c2ccccc21)c1ccccc1[N+](=O)[O-] (stereo not drawn)	-9	11	/	-5%	?	9%
Cc1ccccc1SCC(=O)N/N=C/c1ccc(F)cc1	5	-4	0%	4%	-11	?
COc1ccc(S(=O)(=O)N(C)c2ccc(C(=O)N3CCN(c4ccccc4)CC3)cc2)cc1OC	6	-26	-6%	16µM*	13	15µM*

High-throughput results (PubChem BioAssay)
